Over roughly 33,000 sequences, “e-score” has its median near -0.037; the highest 2% begin near 0.34. The full list was thinned out, with the highest values kept by preference.
These sequences were tested against T1, GST-Rok (full length) (Bacillus subtilis subsp. subtilis str. …, UniProt O34857 1-191) (assay: protein binding microarray; Rok is a gene silencer of Bacillus subtilis; high values mean tight binding). Details: protein: recombinant; tags: GST (pTH5325, pDEST15-Magic modified); dsDNA, one strand shown.
T1 sequence: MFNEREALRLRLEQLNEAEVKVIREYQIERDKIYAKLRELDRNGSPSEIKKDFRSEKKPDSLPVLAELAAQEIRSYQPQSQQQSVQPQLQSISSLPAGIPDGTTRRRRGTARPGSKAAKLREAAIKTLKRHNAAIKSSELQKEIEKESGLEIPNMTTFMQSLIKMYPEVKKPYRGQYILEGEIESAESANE
In short: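 Each has a 25-mer constant primer and a 35-mer variable part from a de Bruijn sequence of order 10, covering every non-palindromic 8-mer at least 32 times (palindromic 16). Preference for each 8-mer is given as a rank-based, unitless enrichment score (E-score). Its range runs from 0.5 (most favored) to −0.5 (most disfavored).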

Row | Sequence | binding signal
1 | AAGTACTC | 0.165 E-score
2 | GAGCCCAA | -0.192 E-score
3 | GTAGTTTA | 0.382 E-score
4 | CATTAATC | 0.219 E-score
5 | ACTGATAA | 0.273 E-score
6 | AACTAATC | 0.158 E-score
7 | AAAGAATA | 0.138 E-score
8 | GTCTAGCA | -0.0242 E-score
9 | AACAGTAG | 0.354 E-score
10 | GGTACTAC | 0.212 E-score
11 | CAGAGCTC | -0.162 E-score
12 | ACACTAGT | 0.32 E-score
13 | CGGTAGAA | 0.417 E-score
14 | ACAATCTA | 0.283 E-score
15 | GATCTACC | 0.382 E-score
16 | AGCTACCC | -0.139 E-score
17 | ATCTACAC | 0.348 E-score
18 | AGTAAATA | 0.387 E-score
19 | ATATAATG | 0.303 E-score
20 | ACGGGTTC | -0.114 E-score
21 | CTAAAATA | 0.262 E-score
22 | GAAGCAAC | 0.0226 E-score
23 | AGATACCG | 0.12 E-score
24 | ATTATATC | 0.377 E-score
25 | GATTCTGC | -0.0394 E-score

Row | Sequence | binding signal
26 | ATAGGTAA | 0.223 E-score
27 | GCTGGAGA | -0.105 E-score
28 | AACTACCG | 0.417 E-score
29 | GCTACTAC | 0.198 E-score
30 | ATTCTATC | 0.348 E-score
31 | TCTATAGA | 0.36 E-score
32 | ATTAGATC | 0.293 E-score
33 | AACGACTC | -0.0273 E-score
34 | ACGAAACT | 0.337 E-score
35 | GGAGCAAC | -0.104 E-score
36 | AAATAGCC | 0.046 E-score
37 | CCAAAAAG | -0.177 E-score
38 | ATGTATAC | 0.347 E-score
39 | TTACTAAA | 0.32 E-score
40 | CTATGATA | 0.172 E-score
41 | CTTGTATA | 0.219 E-score
42 | CAAAATAA | 0.0897 E-score
43 | GAACTTCA | 0.0379 E-score
44 | ACGAAACC | -0.0947 E-score
45 | GTAAAGAA | 0.0756 E-score
46 | AGGTTAAT | 0.137 E-score
47 | ACTAGAAG | 0.215 E-score
48 | GCTAGTAA | 0.294 E-score
49 | ATCTACAT | 0.372 E-score
50 | CGACGCAA | 0.0906 E-score

Row | Sequence | binding signal
51 | AACTATAT | 0.362 E-score
52 | AGTATATG | 0.264 E-score
53 | ACGCGGCA | -0.129 E-score
54 | CTTATATC | 0.141 E-score
55 | AGGTAGTA | 0.364 E-score
56 | ACTAGTCA | 0.352 E-score
57 | CTCGCTAA | -0.0951 E-score
58 | ATTTTTAA | -0.0198 E-score
59 | ATATACTC | 0.288 E-score
60 | ATAGCAGA | 0.144 E-score
61 | CGACTACG | -0.0988 E-score
62 | CGCTATCA | 0.0965 E-score
63 | GATCAATA | 0.157 E-score
64 | ACCAATCC | 0.0382 E-score
65 | CATAATAG | 0.243 E-score
66 | AGTAGATG | 0.283 E-score
67 | ACCAGTAT | 0.255 E-score
68 | CCAAACTA | 0.364 E-score
69 | CTTATTGA | -0.157 E-score
70 | AGAGACTA | 0.093 E-score
71 | AATTACCT | 0.357 E-score
72 | GAGTTATA | 0.222 E-score
73 | CTAACTAA | 0.29 E-score
74 | AAGATGAC | 0.0776 E-score
75 | CCATTTAC | 0.0848 E-score

Row | Sequence | binding signal
76 | CTTAGCAC | -0.0712 E-score
77 | ATAATACC | 0.174 E-score
78 | ATTTGGCC | -0.00123 E-score
79 | GTGCTTTA | -0.00122 E-score
80 | TATGTACA | 0.378 E-score
81 | ACCGGACC | -0.0925 E-score
82 | ATAGTAAA | 0.397 E-score
83 | AGGCTTCG | -0.0947 E-score
84 | CATTGGTA | 0.223 E-score
85 | CTCAGTTC | -0.0174 E-score
86 | TAGAAATA | 0.409 E-score
87 | AACTACCC | 0.292 E-score
88 | ATTCGTTA | 0.228 E-score
89 | ATCTATTA | 0.312 E-score
90 | GCTCCATA | 0.0969 E-score
91 | CAGTGGAA | 0.0127 E-score
92 | GACACGAC | -0.0441 E-score
93 | AGATAGAA | 0.26 E-score
94 | CAAACCAG | -0.185 E-score
95 | ATATTTGC | 0.285 E-score
96 | ATACTGTG | 0.0179 E-score
97 | ATTAAGAC | -0.0587 E-score
98 | CCGCTGAC | -0.15 E-score
99 | TCGAATCA | -0.0502 E-score
